A3A deaminase: inhibitors of human APOBEC3A DNA deaminase; recombinant A3A, FAM/TAMRA ssDNA deamination fluorescence; inhibition, % at 20 µM; 330,000 compounds, 0.41% hits; AID 493011; P31941;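 active = at least 40% inhibition at 20 µM here, with at most 30% in a related deaminase screen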
eIF4H FP inh: inhibitors of RNA binding by human eIF4H. 290,000 compounds, 0.94% hits. eIF4H fluorescence polarization binding assay. inhibition, % at 35 µM. AID 2012. Q15056;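 also: calls also rest on retests at 20 µM and on dose response follow-up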
PHOSPHO1 inh: blocks human PHOSPHO1 phosphatase activity; Q8TCT1; recombinant PHOSPHO1, absorbance phosphatase assay; inhibition, % at 13.3 µM; 290,000 compounds, 1.1% hits; AID 1565; in the data active = inhibition above about 60%
PABP1 MLLE inh: blocks PAM2 peptide binding to the PABP1 MLLE domain; P11940; 360,000 compounds, 0.36% hits; AID 588489; GST-MLLE / FITC-PAM2 fluorescence polarization; inhibition, % at 20 µM; in the data active = inhibition above about 35%, passing the limit was not always enough
Target sequence (P11940 whole entry, looked up, the tested form may be a part): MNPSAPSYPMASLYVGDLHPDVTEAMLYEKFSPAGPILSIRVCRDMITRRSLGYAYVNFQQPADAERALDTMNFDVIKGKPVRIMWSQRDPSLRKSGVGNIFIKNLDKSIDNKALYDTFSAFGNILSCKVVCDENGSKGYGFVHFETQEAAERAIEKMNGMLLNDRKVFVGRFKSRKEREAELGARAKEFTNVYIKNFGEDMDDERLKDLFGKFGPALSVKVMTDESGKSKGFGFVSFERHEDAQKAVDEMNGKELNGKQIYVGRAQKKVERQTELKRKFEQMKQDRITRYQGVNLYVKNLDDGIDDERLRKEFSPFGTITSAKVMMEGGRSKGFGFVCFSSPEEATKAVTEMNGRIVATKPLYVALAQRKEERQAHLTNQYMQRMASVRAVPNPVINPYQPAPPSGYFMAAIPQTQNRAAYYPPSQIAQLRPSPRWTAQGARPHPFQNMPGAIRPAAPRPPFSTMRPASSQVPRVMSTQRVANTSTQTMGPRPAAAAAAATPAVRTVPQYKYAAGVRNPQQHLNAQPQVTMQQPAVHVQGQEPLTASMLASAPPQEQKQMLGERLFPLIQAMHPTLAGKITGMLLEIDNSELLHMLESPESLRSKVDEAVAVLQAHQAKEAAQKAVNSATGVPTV
APOBEC3G inh: inhibitors of human APOBEC3G DNA deaminase | 330,000 compounds, 0.28% hits | recombinant A3G, ssDNA deamination FAM/TAMRA fluorescence | inhibition, % at 20 µM | Q9HC16;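 active = inhibition of at least 40% at 20 µM, with no more than 30% in the related APOBEC3A deaminase screen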
PABP polyA inh: PABP-poly(A) binding inhibition; P11940; PABP-poly(A) RNA binding, fluorescence polarization; calls only at 35 µM; 290,000 compounds, 1% hits;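 also: calls also rest on retests at 20 µM and on dose response follow-up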
APOBEC3A confirm: APOBEC3A (human) deaminase inhibition, confirmed | inhibition, % at 20 µM | shares compounds with A3A deaminase | recombinant A3A, ssDNA deaminase UDG fluorescence assay | 1,400 compounds, 63% hits;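 active = inhibition reaching a set limit, 80% of the first screen's cutoff, at 20 µM in any replicate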
UDG A3A counter: inhibits UDG, flagging false APOBEC3A inhibitors | 1,000 tested, under 10 active | shares compounds with A3A deaminase | inhibition, % at 20 µM | UDG counterscreen, FAM/TAMRA uracil oligo fluorescence | AID 504714
A number is an active result; i = inactive; nt = not tested or not shown; + = active, no number. Shown are actives, neighbours in structure and some others; about 2.6% of the full set was active somewhere. Unless noted, no rule for the calls is given here.

SMILES	A3A deaminase	eIF4H FP inh	PHOSPHO1 inh	PABP1 MLLE inh	APOBEC3G inh	PABP polyA inh	APOBEC3A confirm	others
CCc1cccc(NS(=O)(=O)c2csc(C(N)=O)c2)c1	i	i	i	i	i	i	nt
O=C(c1ccco1)N1N=C(c2ccccc2)CC1c1ccc2nccnc2c1 (stereo not given)	i	i	i	i	i	i	nt
Cc1ccc(-n2c(Cc3cccn3C)nnc2SCC(N)=O)cc1	i	i	i	i	i	i	nt
CC(Nc1cc(C)cc(C)c1)=[N+](C)CCNS(=O)(=O)c1ccc(Cl)cc1	44.6	i	i	i	i	i	66.7	UDG A3A counter=i
COCCN(C(=O)c1cc(-c2ccco2)nc2ccccc12)c1c(N)n(Cc2ccccc2)c(=O)[nH]c1=O	45.7	nt	nt	i	i	nt	32.1	UDG A3A counter=i
O=C1NC2(CCCCC2)C(=O)N1CC(=O)N1CCc2ccccc21	i	nt	nt	i	i	nt	nt
Cc1ccc(SCCN2CCN(C)CC2)cc1	i	i	i	i	i	i	nt
CCOC(=O)COc1ccc(Br)cc1/C=C1\SC(N)=NC1=O	52.8	nt	i	i	i	nt	50.4	UDG A3A counter=i
CCCCn1c(N)c(N(CCOC)C(=O)c2cc(-c3ccco3)nc3ccccc23)c(=O)[nH]c1=O	41.5	nt	nt	i	i	nt	29.8	UDG A3A counter=i
N#CC(c1nc2ccccc2nc1N1CCCCC1)S(=O)(=O)c1ccc(Cl)cc1 (stereo not given)	nt	i	i	nt	nt	i	nt
CC(=O)N1CCN(C2=Nc3cccc4cccc2c34)CC1	i	i	i	i	i	i	nt
COc1cc(OC)c2ccc(=O)oc2c1C(CC(=O)N1CCCC1)c1ccc2c(c1)OCO2 (stereo not given)	47.0	82.2	i	i	i	+	i
Cc1ccc2sc(N(CCCN(C)C)C(=O)CCS(=O)(=O)c3ccccc3)nc2c1C	i	i	i	i	i	i	nt
Cn1cc(-c2ccc3c(c2)OCO3)c2ccccc21	nt	nt	nt	i	nt	nt	nt
CCn1c(CCc2nc3ccccc3[nH]2)n[nH]c1=S	i	i	i	i	i	i	nt
O=[N+]([O-])/C(C(=C(Cl)Cl)N1CCN(Cc2ccccc2)CC1)=C1\NCCN1Cc1ccc(Cl)nc1	i	i	i	i	i	i	nt
O=C(c1ccco1)N1CCN(C(=O)c2ccc(-c3ccc(Cl)cc3)o2)CC1	i	nt	nt	i	i	nt	nt
O=[N+]([O-])c1ccc(C(O)C[n+]2ccccc2)cc1 (stereo not given)	91.5	i	i	i	i	i	70.7	UDG A3A counter=i
Cc1ccccc1C(=O)N1CCC(C(=O)Nc2ccc(S(=O)(=O)N3C(C)CCCC3C)cc2)CC1 (stereo not given)	nt	nt	nt	i	nt	nt	nt
COc1ccccc1NC(C)=[N+](C)CCNS(=O)(=O)c1ccc(Cl)cc1	56.4	i	i	i	i	+	79.0	UDG A3A counter=i
COc1ccccc1OCCc1nnc(N)s1	i	i	i	i	i	i	nt
CCN(Cc1ccccc1)C(=O)c1cccc(S(=O)(=O)N2CCN(Cc3ccccc3)CC2)c1	i	nt	nt	i	i	nt	nt
CC(=O)OC(COC1C[C@@H]2CC[C@@]1(C)C2(C)C)C[N+]1(C)CCCCC1 (stereo not given in full)	48.1	i	i	i	i	i	70.4	UDG A3A counter=i
CCC1(c2ccccc2)NC(=O)N(CC(=O)Nc2cc(Cl)ccc2N2CCOCC2)C1=O (stereo not given)	47.0	nt	nt	i	i	nt	i
COC(=O)c1ccccc1NC(=O)c1noc2c1CCC2	59.3	83.0	i	i	i	+	46.7
SMILES	A3A deaminase	eIF4H FP inh	PHOSPHO1 inh	PABP1 MLLE inh	APOBEC3G inh	PABP polyA inh	APOBEC3A confirm	others
CCn1c(SCC(=O)N2CCN(c3ccc(Cl)cc3)CC2)nc2ccccc2c1=O	44.5	i	65.8	i	i	i	66.4	UDG A3A counter=i
Cc1ccc(C2=NN(S(=O)(=O)c3ccccc3)C(c3ccco3)C2)cc1 (stereo not given)	i	nt	nt	i	i	nt	nt
CCn1c(SCC(=O)NC2CCCCC2)nc2ccccc2c1=O	62.7	i	i	i	i	i	51.3	UDG A3A counter=i
Cc1nc(-c2ccccc2)sc1-c1ccnn1C	i	i	i	i	i	i	nt
CC[n+]1ccccc1/C=C/Nc1ccccc1	60.9	i	i	i	i	+	69.6	UDG A3A counter=i
CCN(CC)S(=O)(=O)c1cccc(C(=O)N/N=C2\CC(=O)CC(C)(C)C2)c1	i	i	i	i	i	i	nt
COc1ccccc1NC(=O)c1cc[n+](C)cc1	86.4	nt	i	i	i	nt	63.9	UDG A3A counter=i
O=c1[nH]c(C2C3CC4CC(C3)CC2C4)nc2ccccc12 (stereo not given)	49.0	i	i	i	i	i	i	UDG A3A counter=i

Bioassay records as filed in PubChem.
